Bioassay records (PubChem)
HIF-2a inh – inhibitors of HIF-2a; 786-0 RCC cells HIF-2a reporter, luciferase luminescence, overnight; inhibition, % at 18.8 µM; 360,000 tested, 0.72% active;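 active = inhibition of the luminescence signal of 40% or more relative to plate controls, in a single-dose primary screen at 18.75 µM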
Peg3 promoter – inhibitors of Peg3 promoter. HeLa PEG-Prom luciferase reporter, luminescence, overnight. inhibition, % at 20 µM. 360,000 tested, 1.7% active;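 active = inhibition of at least 50% at 20 µM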
TRAIL sens C8 – caspase-8 TRAIL sensitization | AID 624354 | 360,000 tested, 1% active | NB7+C8 cells + TRAIL, ATPlite viability luminescence | inhibition (viability loss, TRAIL sensitization), % at 10 µM;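 active = compounds causing at least 50% loss of cell viability in the single-dose screen, relative to plate controls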
KKLEB tox – reduces viability of KKLEB cystic fibrosis airway cells; KKLEB CF airway cells viability, ATPlite luminescence, overnight; hits give low values; cells stimulated with P. aeruginosa culture filtrate; activity change (cytotoxicity), % at 5 µM; 360,000 tested, 0.36% active;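 active = corrected activity change at or below -50% at 5 µM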
CF NFkB block – inhibitors of cystic fibrosis induced NF-kB. KKLEB NF-kB-GFP reporter, PAF-induced, GFP fluorescence overnight. inhibition, % at 5 µM. 360,000 tested, 0.86% active;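 active = at least 50% inhibition at 5 µM, scaled per plate between neutral and stimulator controls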;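 also: PAF is a Pseudomonas aeruginosa culture filtrate used as stimulus; plate controls were PAF-stimulated DMSO wells for no effect and unstimulated DMSO wells for full effect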
PPC-1+TRAIL kill – compounds killing PPC-1 cancer cells with TRAIL present (potentiator screen, no TRAIL-free arm); PPC-1 cells + TRAIL, ATPLite viability luminescence; cell killing (% activity), % at 4 µM or 5 µM; 220,000 tested, 0.41% active; AID 1443;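 active = cell killing above 50% in the first pass at 4 µM, then a duplicate retest at 5 µM averaging 50% or more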;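 also: plate controls were cells with TRAIL plus DMSO for no effect and medium-only wells lacking cells for full effect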
CF NFkB conf – confirmation of cystic fibrosis induced NF-kB inhibitors | inhibition, % at 5 µM | 1,300 tested, 64% active | KKLEB CF airway cells, PAF-induced NF-kB-GFP fluorescence, overnight | shares compounds with CF NFkB block | AID 602472; in the data active = inhibition above about 40%;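 also: stimulus PAF is a Pseudomonas aeruginosa filtrate and not platelet activating factor; plate controls were DMSO wells with stimulus for no effect and unstimulated DMSO wells for full effect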
* hit, by the source's call; x = not tested or not shown. Compounds with a hit are over-represented: about 3.1% of the library has one in this group of screens.

SMILES | HIF-2a inh | Peg3 promoter | TRAIL sens C8 | KKLEB tox | CF NFkB block | PPC-1+TRAIL kill | CF NFkB conf
COc1ccc(-n2nc(C(=O)NCC(=O)NCCCN3CCOCC3)c3ccccc3c2=O)cc1 | 15 | 15 | -5 | 12 | 61* | x | 15
Cc1ccccc1NC(=O)c1nc(S(C)(=O)=O)ncc1Cl | -39 | 105* | -1 | -1 | 79* | x | 55*
COc1ccc2[nH]c3c(c2c1)CCNC3=O | -20 | 0 | -7 | -6 | 52* | x | 83*
O=[N+]([O-])c1ccc(-c2nn(-c3ccccc3)cc2/C=N/n2c(-c3cccs3)n[nH]c2=S)cc1 | 5 | 14 | 20 | -34 | 56* | 15 | -7
COc1cc(CNC(C)(C)CO)ccc1OCC(=O)NC(C)(C)C | 14 | 11 | -18 | 26 | -35 | -19 | x
C=C1C(=O)[C@]23C[C@H]1CC[C@H]2[C@]1(C)[C@@H](O)CC[C@@](C)(C(=O)O)[C@H]1C[C@@H]3O | 2 | -8 | -4 | 8 | 84* | x | 83*
Cc1ccc([C@H]2C(C(=O)O)=CCN2S(=O)(=O)c2ccc(C)cc2)cc1 | 1 | x | 13 | x | x | x | x
Cc1ccc(NC(=O)c2cc(C(=O)c3cc(Cl)ccc3O)cn(-c3ccc(C)cc3)c2=O)cc1 | -3 | 45 | 8 | -11 | 55* | -6 | 56*
CCOC(=O)c1c(SC)n(-c2ccccc2)c(=S)n(-c2ccccc2)c1=O | 18 | 1 | -16 | -7 | 8 | x | x
CN(C)C(CNc1ncnc2ccccc12)c1c(F)cccc1Cl (configuration not stated) | 12 | 3 | 0 | -4 | 17 | x | x
CCOC(=O)/C=C(\C)Sc1cc(=O)oc2ccccc12 | 3 | 13 | -6 | -34 | 37 | 4 | x
COc1ccc(CN2C(=O)c3ccccc3C2c2nnnn2-c2c(C)cccc2C)cc1OC (configuration not stated) | 5 | x | 10 | x | x | x | x
Cc1ccc2nsnc2c1NC(=O)c1ccc([N+](=O)[O-])o1 | 38 | 22 | 27 | 7 | 73* | x | 37
O=C(CC(=O)c1cc(Cl)ccc1O)c1ccccc1 | -294 | -195 | 26 | 0 | -28 | 11 | x
CN1CCN(C(c2ccc(F)cc2)c2ccc3cccnc3c2O)CC1 (configuration not stated) | 1 | -15 | -4 | -5 | 1 | x | x
CCc1ccc([C@@H]2CC(=O)[C@@H]3CN(S(=O)(=O)c4ccccc4C)[C@H](c4ccc(Cl)cc4)C[C@@H]3N2S(=O)(=O)c2ccc(C)cc2)cc1 | 3 | 5 | 13 | -10 | 51* | x | 38
O=C(c1nnsc1S(=O)(=O)c1ccc(Cl)cc1)N1CCOCC1 | 32 | 95* | 11 | -33 | 90* | 14 | 96*
CN(C)C(CNC(=O)C1CCN(C(=O)/C=C/c2ccccc2)CC1)c1ccccc1 (configuration not stated) | -106 | -107 | -3 | 5 | -1 | x | x
COc1ccccc1N=Nc1ccc(O)c2ncccc12 | -96 | 20 | 27 | -20 | -2 | x | x
CCCC(=O)Nc1ccc2c(c1)C(=O)N(C)C[C@@H](OC)[C@H](C)CN(Cc1ccc(-c3ccccn3)cc1)[C@@H](C)CO2 | -16 | x | -1 | x | x | x | x
Cc1ccccc1CN1CCN(c2nc3ccccc3s2)CC1 | -293 | -331 | 8 | -10 | 13 | x | x
O=C1NCCc2c1[nH]c1ccccc21 | -1 | 9 | 2 | -1 | 8 | -5 | x
NC(=O)C1CCN(C(=O)c2cc(-c3ccc(Cl)cc3)nc3ccccc23)CC1 | -31 | -15 | 6 | -10 | 7 | x | x
